Data taken from ChEMBL document CHEMBL1961873, “Compounds: GSK PKIS; Assays: Nanosyn kinase panel” (2012).
Several values for one entry are separate records, joined by “and”; a condition that tells them apart may be missing. Equal values may be shown once.

Experiments:
[1] = molecular target: T1, Serine/threonine-protein kinase D2 (Homo sapiens) (UniProt Q9BZL6); details: at 1 µM;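 further: mean value of PRKD2 inhibition, from the GSK PKIS screening panel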
T1 sequence (whole entry): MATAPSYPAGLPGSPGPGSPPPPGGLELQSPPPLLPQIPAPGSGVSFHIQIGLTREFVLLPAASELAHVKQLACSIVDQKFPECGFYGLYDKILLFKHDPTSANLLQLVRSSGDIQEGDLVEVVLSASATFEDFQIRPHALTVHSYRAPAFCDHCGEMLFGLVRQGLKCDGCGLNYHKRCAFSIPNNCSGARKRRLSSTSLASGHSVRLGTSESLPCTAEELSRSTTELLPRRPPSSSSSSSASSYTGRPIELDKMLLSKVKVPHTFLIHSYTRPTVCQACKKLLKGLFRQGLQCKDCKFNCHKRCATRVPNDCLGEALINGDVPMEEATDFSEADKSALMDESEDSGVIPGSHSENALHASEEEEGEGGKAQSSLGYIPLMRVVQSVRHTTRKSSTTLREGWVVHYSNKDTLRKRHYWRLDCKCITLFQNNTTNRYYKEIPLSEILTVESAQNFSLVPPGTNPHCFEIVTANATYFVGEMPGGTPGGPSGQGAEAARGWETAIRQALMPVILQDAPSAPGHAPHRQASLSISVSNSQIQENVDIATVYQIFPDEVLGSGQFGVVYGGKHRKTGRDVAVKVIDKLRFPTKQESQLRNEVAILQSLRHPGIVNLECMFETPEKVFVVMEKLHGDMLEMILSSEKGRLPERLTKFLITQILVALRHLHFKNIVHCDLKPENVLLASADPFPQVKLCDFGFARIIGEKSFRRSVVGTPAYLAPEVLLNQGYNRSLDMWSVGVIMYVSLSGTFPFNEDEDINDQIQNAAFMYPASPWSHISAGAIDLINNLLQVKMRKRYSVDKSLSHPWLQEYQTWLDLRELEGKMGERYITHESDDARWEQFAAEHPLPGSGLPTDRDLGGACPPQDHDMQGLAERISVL

[2] = molecular target: T2, Serine/threonine-protein kinase D3 (Homo sapiens) (UniProt O94806); details: at 0.1 µM
T2 sequence (whole entry): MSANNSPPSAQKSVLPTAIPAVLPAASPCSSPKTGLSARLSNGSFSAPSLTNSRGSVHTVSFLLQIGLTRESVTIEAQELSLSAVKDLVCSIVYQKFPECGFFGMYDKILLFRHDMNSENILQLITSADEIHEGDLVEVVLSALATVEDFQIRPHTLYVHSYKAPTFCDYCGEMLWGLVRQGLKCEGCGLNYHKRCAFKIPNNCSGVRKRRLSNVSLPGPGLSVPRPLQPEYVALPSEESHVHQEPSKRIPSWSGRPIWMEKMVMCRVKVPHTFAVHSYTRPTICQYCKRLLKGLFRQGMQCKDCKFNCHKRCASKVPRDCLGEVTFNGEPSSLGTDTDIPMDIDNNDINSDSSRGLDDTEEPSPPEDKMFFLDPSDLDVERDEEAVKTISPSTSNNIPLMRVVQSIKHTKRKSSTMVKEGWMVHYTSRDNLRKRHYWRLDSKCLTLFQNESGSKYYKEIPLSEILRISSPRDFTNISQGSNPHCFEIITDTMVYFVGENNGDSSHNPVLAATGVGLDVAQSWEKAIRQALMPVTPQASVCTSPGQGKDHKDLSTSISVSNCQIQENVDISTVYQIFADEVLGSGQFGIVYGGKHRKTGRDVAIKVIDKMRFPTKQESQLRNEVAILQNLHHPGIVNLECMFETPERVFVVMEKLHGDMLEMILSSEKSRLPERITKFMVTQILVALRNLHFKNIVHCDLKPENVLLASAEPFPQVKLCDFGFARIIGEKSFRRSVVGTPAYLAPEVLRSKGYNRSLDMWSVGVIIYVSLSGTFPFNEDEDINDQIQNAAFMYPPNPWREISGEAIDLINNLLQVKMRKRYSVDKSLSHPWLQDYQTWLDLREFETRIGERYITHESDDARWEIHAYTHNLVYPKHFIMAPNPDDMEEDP

[3] = molecular target: T2, Serine/threonine-protein kinase D3 (Homo sapiens); details: at 1 µM
[4] = molecular target: T3, cGMP-dependent protein kinase 1 (Homo sapiens) (UniProt Q13976); details: at 0.1 µM
T3 sequence (whole entry): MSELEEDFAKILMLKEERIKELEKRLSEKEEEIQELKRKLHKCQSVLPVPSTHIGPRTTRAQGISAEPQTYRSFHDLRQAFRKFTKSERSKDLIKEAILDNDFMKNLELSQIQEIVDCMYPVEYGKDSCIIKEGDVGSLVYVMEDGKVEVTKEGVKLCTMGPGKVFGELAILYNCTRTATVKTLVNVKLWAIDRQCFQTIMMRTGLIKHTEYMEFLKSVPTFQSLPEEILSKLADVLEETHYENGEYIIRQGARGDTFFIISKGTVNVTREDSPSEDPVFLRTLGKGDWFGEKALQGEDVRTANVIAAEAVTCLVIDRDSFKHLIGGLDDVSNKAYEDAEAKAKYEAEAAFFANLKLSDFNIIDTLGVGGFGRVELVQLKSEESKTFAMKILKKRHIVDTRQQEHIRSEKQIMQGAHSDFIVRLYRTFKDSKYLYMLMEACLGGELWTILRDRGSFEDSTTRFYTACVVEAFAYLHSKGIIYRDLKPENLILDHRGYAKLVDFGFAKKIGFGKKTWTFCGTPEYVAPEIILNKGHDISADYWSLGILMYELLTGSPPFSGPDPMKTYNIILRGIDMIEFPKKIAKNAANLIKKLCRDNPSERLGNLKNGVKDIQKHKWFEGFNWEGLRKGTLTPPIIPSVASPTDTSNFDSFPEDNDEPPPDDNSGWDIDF

[5] = molecular target: T3, cGMP-dependent protein kinase 1 (Homo sapiens); details: at 1 µM
[6] = molecular target: T4, cGMP-dependent protein kinase 2 (Homo sapiens) (UniProt Q13237); details: at 0.1 µM
T4 sequence (whole entry): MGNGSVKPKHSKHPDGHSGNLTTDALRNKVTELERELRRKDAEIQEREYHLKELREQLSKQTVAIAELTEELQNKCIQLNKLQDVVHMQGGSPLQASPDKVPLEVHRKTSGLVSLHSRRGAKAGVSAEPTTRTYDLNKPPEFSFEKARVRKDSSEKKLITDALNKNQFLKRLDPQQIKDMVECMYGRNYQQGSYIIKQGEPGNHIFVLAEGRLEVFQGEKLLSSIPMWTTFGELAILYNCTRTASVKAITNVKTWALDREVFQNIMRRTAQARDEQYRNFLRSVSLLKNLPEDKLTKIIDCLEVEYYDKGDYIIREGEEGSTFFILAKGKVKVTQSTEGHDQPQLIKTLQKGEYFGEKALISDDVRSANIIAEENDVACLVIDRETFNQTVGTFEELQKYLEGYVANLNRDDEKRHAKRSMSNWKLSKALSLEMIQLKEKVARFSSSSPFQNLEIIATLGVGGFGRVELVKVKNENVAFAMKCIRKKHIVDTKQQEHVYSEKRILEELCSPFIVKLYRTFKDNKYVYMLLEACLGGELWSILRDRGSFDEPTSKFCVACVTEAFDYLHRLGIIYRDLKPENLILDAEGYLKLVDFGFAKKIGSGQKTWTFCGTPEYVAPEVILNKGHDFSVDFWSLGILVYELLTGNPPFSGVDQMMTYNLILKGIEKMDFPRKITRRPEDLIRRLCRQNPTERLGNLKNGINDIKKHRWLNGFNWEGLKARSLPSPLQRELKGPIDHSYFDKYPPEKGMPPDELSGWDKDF

[7] = molecular target: T4, cGMP-dependent protein kinase 2 (Homo sapiens); details: at 1 µM
[8] = molecular target: T5, cAMP-dependent protein kinase catalytic subunit PRKX (Homo sapiens) (UniProt P51817); details: at 0.1 µM
T5 sequence (whole entry): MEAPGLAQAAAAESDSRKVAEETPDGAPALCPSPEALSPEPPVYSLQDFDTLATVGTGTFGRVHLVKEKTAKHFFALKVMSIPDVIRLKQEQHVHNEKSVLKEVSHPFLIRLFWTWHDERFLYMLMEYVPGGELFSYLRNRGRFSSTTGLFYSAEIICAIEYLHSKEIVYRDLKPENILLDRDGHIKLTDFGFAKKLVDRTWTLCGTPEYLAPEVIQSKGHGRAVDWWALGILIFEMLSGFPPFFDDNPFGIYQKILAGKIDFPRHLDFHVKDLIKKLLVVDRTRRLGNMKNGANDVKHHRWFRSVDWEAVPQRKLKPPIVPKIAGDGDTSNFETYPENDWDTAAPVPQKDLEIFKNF

[9] = molecular target: T5, cAMP-dependent protein kinase catalytic subunit PRKX (Homo sapiens); details: at 1 µM
[10] = molecular target: Rho-associated protein kinase 1 (Homo sapiens) (UniProt Q13464); details: at 0.1 µM
[11] = molecular target: Rho-associated protein kinase 1 (Homo sapiens) (UniProt Q13464); details: at 1 µM
[12] = molecular target: Rho-associated protein kinase 2 (Homo sapiens) (UniProt O75116); details: at 0.1 µM
[13] = molecular target: Rho-associated protein kinase 2 (Homo sapiens) (UniProt O75116); details: at 1 µM
[14] = molecular target: Ribosomal protein S6 kinase alpha-1 (Homo sapiens) (UniProt Q15418); details: at 0.1 µM
[15] = molecular target: Ribosomal protein S6 kinase alpha-1 (Homo sapiens) (UniProt Q15418); details: at 1 µM
[16] = molecular target: Ribosomal protein S6 kinase alpha-3 (Homo sapiens) (UniProt P51812); details: at 0.1 µM
[17] = molecular target: Ribosomal protein S6 kinase alpha-3 (Homo sapiens) (UniProt P51812); details: at 1 µM
[18] = molecular target: Ribosomal protein S6 kinase alpha-2 (Homo sapiens) (UniProt Q15349); details: at 0.1 µM
[19] = molecular target: Ribosomal protein S6 kinase alpha-2 (Homo sapiens) (UniProt Q15349); details: at 1 µM
[20] = molecular target: Ribosomal protein S6 kinase alpha-6 (Homo sapiens) (UniProt Q9UK32); details: at 0.1 µM;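 further: reported value is the mean inhibition of RSK4, from the GSK PKIS kinase inhibitor screen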
Ribosomal protein S6 kinase alpha-6 (Homo sapiens), sequence (Q9UK32 whole entry): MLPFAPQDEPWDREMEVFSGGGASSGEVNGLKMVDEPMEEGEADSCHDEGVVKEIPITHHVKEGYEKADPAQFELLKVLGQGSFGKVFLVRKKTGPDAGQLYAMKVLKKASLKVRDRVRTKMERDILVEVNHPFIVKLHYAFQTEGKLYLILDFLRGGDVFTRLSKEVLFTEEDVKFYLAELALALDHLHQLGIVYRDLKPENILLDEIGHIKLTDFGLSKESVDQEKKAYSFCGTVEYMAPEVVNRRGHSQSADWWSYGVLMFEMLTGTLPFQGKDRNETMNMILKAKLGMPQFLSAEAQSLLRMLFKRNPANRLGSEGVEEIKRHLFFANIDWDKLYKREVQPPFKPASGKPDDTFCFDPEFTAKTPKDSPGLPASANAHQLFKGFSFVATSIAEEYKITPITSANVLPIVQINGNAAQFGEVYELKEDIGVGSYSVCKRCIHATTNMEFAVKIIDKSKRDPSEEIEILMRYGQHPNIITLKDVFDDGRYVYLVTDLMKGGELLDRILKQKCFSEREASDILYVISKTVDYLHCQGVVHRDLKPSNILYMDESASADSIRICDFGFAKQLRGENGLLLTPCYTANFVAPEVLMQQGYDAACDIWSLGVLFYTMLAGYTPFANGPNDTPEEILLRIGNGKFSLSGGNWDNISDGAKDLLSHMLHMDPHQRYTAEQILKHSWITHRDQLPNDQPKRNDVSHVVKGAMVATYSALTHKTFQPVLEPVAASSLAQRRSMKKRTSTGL

Rho-associated protein kinase 1 (Homo sapiens), sequence (Q13464 2-1354 limits assumed): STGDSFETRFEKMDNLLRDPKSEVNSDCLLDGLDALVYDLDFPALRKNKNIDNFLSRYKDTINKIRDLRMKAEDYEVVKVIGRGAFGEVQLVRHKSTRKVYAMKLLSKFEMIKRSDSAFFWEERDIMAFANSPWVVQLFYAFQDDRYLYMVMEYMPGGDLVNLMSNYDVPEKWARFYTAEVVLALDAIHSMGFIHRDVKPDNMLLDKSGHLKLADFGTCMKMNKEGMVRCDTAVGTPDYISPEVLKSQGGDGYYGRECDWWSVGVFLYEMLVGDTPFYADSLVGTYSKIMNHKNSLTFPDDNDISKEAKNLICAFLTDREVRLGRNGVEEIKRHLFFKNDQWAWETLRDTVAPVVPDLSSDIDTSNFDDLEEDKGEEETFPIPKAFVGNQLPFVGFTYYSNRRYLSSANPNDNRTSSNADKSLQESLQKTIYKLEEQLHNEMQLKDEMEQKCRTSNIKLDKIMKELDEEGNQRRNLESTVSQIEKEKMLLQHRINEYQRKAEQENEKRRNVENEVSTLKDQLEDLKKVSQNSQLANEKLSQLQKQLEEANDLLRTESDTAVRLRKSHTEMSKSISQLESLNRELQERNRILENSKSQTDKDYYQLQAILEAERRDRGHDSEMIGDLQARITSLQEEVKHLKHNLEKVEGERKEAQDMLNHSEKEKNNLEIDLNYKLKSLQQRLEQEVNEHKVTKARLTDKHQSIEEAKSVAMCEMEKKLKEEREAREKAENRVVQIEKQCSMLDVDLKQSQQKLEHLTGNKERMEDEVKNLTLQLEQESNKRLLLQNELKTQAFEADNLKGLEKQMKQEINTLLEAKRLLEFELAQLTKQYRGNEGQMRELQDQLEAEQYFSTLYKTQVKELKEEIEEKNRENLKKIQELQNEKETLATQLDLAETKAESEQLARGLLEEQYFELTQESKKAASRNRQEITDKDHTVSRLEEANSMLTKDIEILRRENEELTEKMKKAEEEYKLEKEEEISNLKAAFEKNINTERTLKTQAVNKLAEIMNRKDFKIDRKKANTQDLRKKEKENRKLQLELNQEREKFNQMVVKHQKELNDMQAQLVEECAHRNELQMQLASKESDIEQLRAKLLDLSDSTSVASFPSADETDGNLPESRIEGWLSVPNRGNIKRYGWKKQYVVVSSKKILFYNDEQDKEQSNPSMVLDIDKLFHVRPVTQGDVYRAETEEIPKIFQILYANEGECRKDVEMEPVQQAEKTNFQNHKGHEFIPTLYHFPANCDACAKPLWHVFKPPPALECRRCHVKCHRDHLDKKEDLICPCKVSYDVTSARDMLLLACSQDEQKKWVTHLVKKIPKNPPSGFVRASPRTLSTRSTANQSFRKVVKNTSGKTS
Rho-associated protein kinase 2 (Homo sapiens), sequence (O75116 whole entry, looked up): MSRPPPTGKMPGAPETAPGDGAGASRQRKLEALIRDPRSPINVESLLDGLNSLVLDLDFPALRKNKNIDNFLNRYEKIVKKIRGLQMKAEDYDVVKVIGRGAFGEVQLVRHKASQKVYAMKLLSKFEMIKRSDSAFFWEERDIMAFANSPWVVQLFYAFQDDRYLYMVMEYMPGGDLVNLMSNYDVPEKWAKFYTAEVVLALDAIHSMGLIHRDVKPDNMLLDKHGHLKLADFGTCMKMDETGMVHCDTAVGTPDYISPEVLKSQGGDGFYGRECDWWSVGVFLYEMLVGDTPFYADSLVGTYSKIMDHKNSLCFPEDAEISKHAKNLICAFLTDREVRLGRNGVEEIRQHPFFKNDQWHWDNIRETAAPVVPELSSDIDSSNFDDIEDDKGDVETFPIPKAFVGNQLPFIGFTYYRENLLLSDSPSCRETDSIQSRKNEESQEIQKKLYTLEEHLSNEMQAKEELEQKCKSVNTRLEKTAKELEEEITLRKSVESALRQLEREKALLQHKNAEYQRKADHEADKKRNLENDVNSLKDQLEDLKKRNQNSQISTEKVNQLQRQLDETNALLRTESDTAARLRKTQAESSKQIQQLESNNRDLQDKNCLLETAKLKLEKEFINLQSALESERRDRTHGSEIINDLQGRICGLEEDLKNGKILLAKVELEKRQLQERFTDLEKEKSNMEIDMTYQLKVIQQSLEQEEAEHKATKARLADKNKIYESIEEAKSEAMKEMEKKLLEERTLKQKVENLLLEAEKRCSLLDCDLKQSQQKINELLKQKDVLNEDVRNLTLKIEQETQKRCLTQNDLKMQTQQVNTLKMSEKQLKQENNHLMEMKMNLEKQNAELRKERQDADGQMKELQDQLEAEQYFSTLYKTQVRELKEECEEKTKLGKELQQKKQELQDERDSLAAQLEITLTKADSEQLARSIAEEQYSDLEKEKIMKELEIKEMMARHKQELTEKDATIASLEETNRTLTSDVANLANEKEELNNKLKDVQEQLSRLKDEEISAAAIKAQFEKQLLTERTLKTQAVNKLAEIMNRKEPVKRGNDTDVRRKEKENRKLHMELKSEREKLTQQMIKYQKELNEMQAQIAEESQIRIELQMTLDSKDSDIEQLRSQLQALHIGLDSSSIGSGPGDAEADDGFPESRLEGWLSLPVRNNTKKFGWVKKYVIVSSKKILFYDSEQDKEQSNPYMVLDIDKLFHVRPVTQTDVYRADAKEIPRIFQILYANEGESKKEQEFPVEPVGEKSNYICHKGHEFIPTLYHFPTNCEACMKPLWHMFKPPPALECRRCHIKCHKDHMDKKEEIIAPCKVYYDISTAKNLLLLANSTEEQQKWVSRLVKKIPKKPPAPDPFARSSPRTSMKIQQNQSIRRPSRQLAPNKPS
Ribosomal protein S6 kinase alpha-2 (Homo sapiens), sequence (Q15349 whole entry): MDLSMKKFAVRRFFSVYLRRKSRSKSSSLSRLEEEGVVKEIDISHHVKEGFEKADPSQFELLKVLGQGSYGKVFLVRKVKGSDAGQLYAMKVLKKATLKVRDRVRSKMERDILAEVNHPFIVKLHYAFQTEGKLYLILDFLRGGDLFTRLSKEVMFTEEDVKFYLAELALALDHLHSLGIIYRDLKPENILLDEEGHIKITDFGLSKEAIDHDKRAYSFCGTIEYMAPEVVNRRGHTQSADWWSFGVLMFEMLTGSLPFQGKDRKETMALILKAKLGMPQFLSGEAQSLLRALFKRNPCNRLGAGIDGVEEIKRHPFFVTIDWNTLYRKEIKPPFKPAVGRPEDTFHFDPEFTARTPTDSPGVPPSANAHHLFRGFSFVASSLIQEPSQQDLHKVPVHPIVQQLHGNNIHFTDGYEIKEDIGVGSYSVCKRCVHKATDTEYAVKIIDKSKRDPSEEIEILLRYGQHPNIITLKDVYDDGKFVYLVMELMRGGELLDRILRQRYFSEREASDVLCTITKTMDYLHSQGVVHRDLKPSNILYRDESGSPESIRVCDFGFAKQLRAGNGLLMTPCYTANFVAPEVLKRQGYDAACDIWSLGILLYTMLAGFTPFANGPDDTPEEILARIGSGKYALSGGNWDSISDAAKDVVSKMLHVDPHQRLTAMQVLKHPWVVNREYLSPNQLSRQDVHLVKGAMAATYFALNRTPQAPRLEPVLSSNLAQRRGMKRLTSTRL
Ribosomal protein S6 kinase alpha-1 (Homo sapiens), sequence (Q15418 whole entry): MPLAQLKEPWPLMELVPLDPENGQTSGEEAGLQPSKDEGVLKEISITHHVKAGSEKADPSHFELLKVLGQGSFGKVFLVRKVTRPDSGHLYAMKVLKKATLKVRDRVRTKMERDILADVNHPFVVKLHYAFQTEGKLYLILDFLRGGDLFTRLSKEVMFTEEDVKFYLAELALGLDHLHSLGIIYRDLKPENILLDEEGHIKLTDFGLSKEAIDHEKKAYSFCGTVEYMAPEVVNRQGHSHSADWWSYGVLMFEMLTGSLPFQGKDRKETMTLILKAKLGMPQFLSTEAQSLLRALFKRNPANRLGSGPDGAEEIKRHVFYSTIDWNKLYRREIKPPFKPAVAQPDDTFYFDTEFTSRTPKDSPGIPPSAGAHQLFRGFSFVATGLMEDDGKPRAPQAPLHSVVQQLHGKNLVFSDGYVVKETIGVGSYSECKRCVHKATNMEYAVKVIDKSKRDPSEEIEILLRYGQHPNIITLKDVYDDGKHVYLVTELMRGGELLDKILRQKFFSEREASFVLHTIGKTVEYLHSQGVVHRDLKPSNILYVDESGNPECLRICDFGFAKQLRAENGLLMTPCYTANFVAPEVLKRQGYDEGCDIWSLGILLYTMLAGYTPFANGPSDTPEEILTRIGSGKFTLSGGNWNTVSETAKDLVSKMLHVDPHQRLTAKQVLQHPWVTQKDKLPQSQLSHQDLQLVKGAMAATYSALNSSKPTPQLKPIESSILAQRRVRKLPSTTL

| SMILES | inhibition [1] | inhibition [2] | inhibition [3] | inhibition [4] | inhibition [5] | inhibition [6] | inhibition [7] | inhibition [8] | inhibition [9] | inhibition [10] | inhibition [11] | inhibition [12] | inhibition [13] | inhibition [14] | inhibition [15] | inhibition [16] | inhibition [17] | inhibition [18] | inhibition [19] | inhibition [20] |
| --- | --- | --- | --- | --- | --- | --- | --- | --- | --- | --- | --- | --- | --- | --- | --- | --- | --- | --- | --- | --- |
| Nc1nonc1-c1nc2cnccc2n1C1CC1 | 18.3% and 17.4% | 5.14% and 1.26% | 21.9% and 19.9% | 13.6% and 15.4% | 50.7% and 56.1% | 36.7% and 40.2% | 65.8% and 69.3% | 3.44% and 4.71% | 23.7% and 26.4% | 43.6% and 46.2% | 79.3% and 77.8% | 56.4% and 54.3% | 81% and 77.9% | 66.3% and 63.6% | 84.2% and 79.4% | 46.1% and 47% | 79% and 75.8% | 67% and 69.5% | 90.9% and 91.2% | 10.3% and 11.7% |
| CS(=O)(=O)Nc1ccc(-c2cc(-c3ccccc3)cc(C(N)=O)c2N)cc1 | 1.14% | 1.65% | 2.57% | 2.68% | 2.84% | 1.37% | 2.4% | 1.16% | 1.26% | 1.5% | 1.71% | 0.41% | 1.85% | -1.14% | 0.41% | -0.7% | 0.45% | -1.55% | 0.47% | -1.16% |
| CS(=O)(=O)CCNCc1ccc(-c2ccc3ncnc(Nc4ccc(OCc5cccc(C(F)(F)F)c5)cc4)c3c2)o1 | 4.34% | 5.01% | 5.61% | 3.52% | 4.77% | 2.31% | 6.67% | 2.61% | 1.41% | 2.09% | 3.01% | 2.07% | 3.5% | 0.96% | 2.45% | -0.35% | 3.53% | 1.21% | 2.69% | 0.05% |
| CN1CCC(C(=O)Nc2n[nH]c3nc(-c4ccc(O)cc4)c(Br)cc23)CC1 | 4.6% and 3.02% | 1.49% and 1.43% | 3.3% and 2.68% | 2.6% and 0.38% | 8.03% and 6.39% | 2.67% and 0.36% | 8.41% and 4.33% | 3.06% and 1.23% | 6.6% and 1.62% | 1.28% and -0.29% | 2.13% and -0.83% | 3.65% and -0.14% | 7.61% and 0.92% | 2.66% and 0.77% | 5.58% and 0.84% | 2.78% and 0.04% | 6.6% and 1.92% | 3.56% and 2.99% | 7.9% and 6.17% | 2.77% and 0.98% |
| CS(=O)(=O)Nc1ccc(-c2ccc3c(NC(=O)C4CC4)n[nH]c3c2)cc1 | 5.01% | 3.46% | 6.13% | 2.24% | 3.26% | 1.29% | 2.97% | 1.03% | -0.97% | 0.87% | 1.98% | 0.25% | -0.32% | 1.25% | 1.36% | 0.62% | 0.96% | 0.73% | 3.79% | 1.37% |
| Nc1nccc(-c2c(-c3ccc(F)cc3)ncn2C2CCNCC2)n1 | 29.1% and 38.3% | -2.12% and 2.32% | 17.6% and 25.6% | -1.2% and -1.11% | -1.21% and 1.73% | -2.2% and 1.13% | 3.3% and 1.57% | -1.45% and 1.45% | -1.91% and 2.45% | -0.99% and 1.19% | 0.03% and 1.75% | -3.31% and 1.51% | -3.28% and 1.52% | -1.25% and 0.52% | 1.83% and 2.8% | -1.12% and 0.34% | 0.29% and 1.05% | -1.68% and 0.37% | 0.91% and 1.92% | -2.38% and 0.34% |
| CNC(=O)c1cncc(/C=C/c2ccccc2C)c1 | 3.79% | 3.31% | 4.34% | 4.05% | 5.68% | 2.97% | 5.05% | 3.99% | 6.15% | 1.2% | 1.27% | 4.29% | 8.78% | 2.39% | 4.99% | 2.14% | 3.84% | 0.87% | 2.74% | 0.45% |
